From publication PMC5540273 (PLoS ONE, 2017) come the findings set out here.

For one assay, the system named is MKK7. To be noted: concentration: 1 μM, replicates: in singlicate, n = 1.
The subject of the next assay is MKNK1. To be noted: concentration: 1 μM, replicates: in singlicate; n = 1.
A further assay deals with MKNK2. To be noted: concentration: 1 μM, replicates: in singlicate, n = 1.
The test system of the next assay is T1, MLCK.
T1 construct: gene MYLK3
To be noted: concentration: 1 μM, replicates: in singlicate; n = 1.

The next assay deals with T2, MLK1.
T2 construct: gene MAP3K9
To be noted: concentration: 1 μM, replicates: in singlicate; n = 1.

The subject of the next assay is MLK2. To be noted: concentration: 1 μM, replicates: in singlicate, n = 1.
The next assay relates to MLK3. To be noted: concentration: 1 μM, replicates: in singlicate; n = 1.
The subject of the next assay is MRCKA. To be noted: concentration: 1 μM, replicates: in singlicate, n = 1.
The subject of another assay is T3, MRCKB.
T3 construct: gene CDC42BPB
To be noted: concentration: 1 μM, replicates: in singlicate, n = 1.

Another assay deals with MST1R. To be noted: concentration: 1 μM, replicates: in singlicate, n = 1.
The test system of another assay is T4, MST1.
T4 construct: gene STK4
To be noted: concentration: 1 μM, replicates: in singlicate, n = 1.

In the next assay the test system is T5, MST2.
T5 construct: gene STK3
To be noted: concentration: 1 μM, replicates: in singlicate; n = 1.

A further assay has as its system T6, MST3.
T6 construct: gene STK24
To be noted: concentration: 1 μM, replicates: in singlicate, n = 1.

The subject of a further assay is MST4. To be noted: concentration: 1 μM, replicates: in singlicate, n = 1.
Another assay deals with MTOR. To be noted: concentration: 1 μM, replicates: in singlicate, n = 1.
The test system of a further assay is MUSK. To be noted: concentration: 1 μM, replicates: in singlicate; n = 1.
Another assay relates to MYLK2. To be noted: concentration: 1 μM, replicates: in singlicate, n = 1.
For the next assay, the system named is MYLK4. To be noted: concentration: 1 μM, replicates: in singlicate, n = 1.
The next assay deals with MYLK. To be noted: concentration: 1 μM, replicates: in singlicate, n = 1.
The next assay concerns MYO3A. To be noted: concentration: 1 μM, replicates: in singlicate, n = 1.

“And” between values parts separate entries of the source, which are not always exact repeats. Equal entries are not always repeated. Where two headings read alike, the source gives them in different places.
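Also: KINOMEscan kinase panel screen.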

For `COc1ccc(Nc2nccc(N3CCC(NC(=O)Nc4cc(C)ccc4C)C3)n2)cc1` (centres unmarked) [GSK1379741], the “%Inh” value in the assay with MKK7 stood at 28%; with MKNK1, 0%; in the assay on MKNK2 it was 5%; in the assay on MLCK, 11%; with MLK1 it was 0%; with MLK2 it was 0%. Further, the “%Inh” value in the assay with MLK3 worked out at 0%; in the assay on MRCKA, 24%; with MRCKB, 0%; in the assay with MST1R it was 55%; in the assay on MST1, 0%; with MST2, 1%. In addition, the “%Inh” value in the assay with MST3 is recorded as 0%; with MST4, 0%; in the assay with MTOR it was 11%; in the assay with MUSK, 0%; in the assay with MYLK2, 0%; with MYLK4, 0%. Besides, the “%Inh” value in the assay with MYLK and in the assay with MYO3A was 0% throughout.
Consider `COc1cc2c(cc1OCCN1CCN(C)CC1)ncc1c3ccc(C#N)cc3[nH]c21`, for which the “%Inh” value in the assay with MKK7 is 0%; with MKNK1, 99.4%; in the assay on MKNK2, 99.7%; in the assay on MLCK it was 98.8%; with MLK1, 0%; in the assay with MLK2, 0%. Besides, the “%Inh” value is 20% in the assay with MLK3; 10% in the assay on MRCKA; 0% in the assay with MRCKB; 7% with MST1R; 0% in the assay with MST1; 30% in the assay with MST2. For the same compound, the “%Inh” value in the assay with MST3 turned out to be 36%; with MST4, 0%; with MTOR it was 38%; with MUSK, 0%; in the assay with MYLK2, 72%; with MYLK4, 75%. The entries for the “%Inh” value in the assay with MYLK and in the assay with MYO3A were 26% and 0%, respectively.
Take `CN(C(=O)c1ccc(-c2cc(-c3c[nH]nc3-c3ccccn3)ccn2)cc1)C1CCOCC1` [GW810083]: the “%Inh” value in the assay on MKK7 came out at 0%; in the assay with MKNK1, 0%; with MKNK2 it was 37%; in the assay with MLCK it was 0%; in the assay with MLK1 it was 0%; with MLK2, 0%. Further, the “%Inh” value is 0% in the assay with MLK3; 4% in the assay on MRCKA; 10% in the assay with MRCKB; 0% in the assay with MST1R; 8% with MST1; 13% with MST2. Moreover, the “%Inh” value in the assay with MST3 came out at 34%; in the assay on MST4, 0%; in the assay with MTOR it was 10%; in the assay with MUSK, 0%; in the assay with MYLK2 it was 0%; in the assay with MYLK4, 0%. For the same compound, the “%Inh” value in the assay with MYLK and in the assay with MYO3A was 0% each time.
As for `COC(=O)Nc1nc2cc(Oc3ccc(NC(=O)Nc4cc(F)ccc4F)cc3)ccc2[nH]1.Cl` [GW701424], the “%Inh” value with MKK7 stood at 0%; with MKNK1 it was 23%; in the assay on MKNK2, 12%; with MLCK it was 0%; with MLK1 it was 0%; in the assay on MLK2, 0%. Moreover, the “%Inh” value stood at 0% with MLK3; 16% in the assay with MRCKA; 0% in the assay on MRCKB; 29% in the assay with MST1R; 0% in the assay with MST1; 0% in the assay with MST2. Also, the “%Inh” value with MST3 is listed as 6%; in the assay on MST4, 0%; in the assay with MTOR, 15%; in the assay on MUSK, 99.1%; in the assay with MYLK2, 0%; in the assay on MYLK4, 0%. Moreover, the “%Inh” value in the assay with MYLK is reported as 0%; in the assay with MYO3A it was 33%.
Turning to `COc1ccc(Nc2nccc(N3CCC(NC(=O)Nc4cccc(C(C)=O)c4)C3)n2)cc1` (centres unmarked) [GSK1379731], the “%Inh” value in the assay with MKK7 worked out at 0%; in the assay with MKNK1, 0%; in the assay with MKNK2, 4%; with MLCK it was 5%; with MLK1 it was 0%; in the assay on MLK2 it was 0%. In addition, the “%Inh” value in the assay on MLK3 is 0%; with MRCKA it was 0%; in the assay with MRCKB, 0%; in the assay with MST1R, 17%; in the assay with MST1 it was 4%; in the assay with MST2, 0%. Moreover, the “%Inh” value with MST3 turned out to be 0%; in the assay on MST4, 0%; in the assay with MTOR, 16%; with MUSK, 3%; in the assay on MYLK2, 0%; in the assay with MYLK4 it was 0%. Moreover, the “%Inh” value in the assay on MYLK and with MYO3A was 0% each time.
For the compound `Cl.Cl.Cl.Fc1ccc(-c2ncn(C3CCNCC3)c2-c2ccnc(Nc3ccccc3)n2)cc1` [SB-238039], the “%Inh” value with MKK7 (1 µM) is 23% and 0%; in the assay on MKNK1, 0%; in the assay with MKNK2 (1 µM), 0% and 29%; in the assay on MLCK, 0%; with MLK1 it was 0%; in the assay with MLK2 (1 µM), 40% and 6%. The “%Inh” value in the assay on MLK3 was 0%; in the assay on MRCKA (1 µM), 90.3% and 71%; in the assay with MRCKB (1 µM) it was 75% and 92.8%; in the assay on MST1R (1 µM), 0% and 40%; in the assay on MST1 (1 µM), 82% and 69%; in the assay on MST2, 0%. Moreover, the “%Inh” value in the assay on MST3 (1 µM) is 12% and 46%; in the assay with MST4 (1 µM) it was 44% and 0%; in the assay on MTOR (1 µM) it was 22% and 0%; with MUSK it was 0%; with MYLK2 (1 µM), 43% and 30%; with MYLK4 (1 µM), 6% and 0%. For the same compound, the “%Inh” value was 0% and 22% in the assay with MYLK (1 µM); 4% and 10% in the assay on MYO3A (1 µM).
For `O=C1NC(=O)C(N2CCc3ccccc32)=C1c1cccc(Cl)c1` [SB-408010], the “%Inh” value in the assay on MKK7 is 0%; in the assay with MKNK1, 18%; with MKNK2, 46%; with MLCK, 0%; in the assay on MLK1, 0%; in the assay on MLK2, 0%. In addition, the “%Inh” value worked out at 0% in the assay with MLK3; 0% in the assay with MRCKA; 15% in the assay on MRCKB; 5% in the assay with MST1R; 0% in the assay with MST1; 63% in the assay on MST2. Moreover, the “%Inh” value with MST3 is recorded as 4%; in the assay on MST4 it was 0%; in the assay on MTOR, 0%; with MUSK, 0%; with MYLK2, 0%; in the assay on MYLK4, 0%. Moreover, the “%Inh” value was determined as 8% with MYLK and 9% in the assay with MYO3A.
